FBW7 activator: FBW7 E3 ligase activators, primary screen, biochemical, AlphaScreen, human; F-box/WD repeat-containing protein 7 (Homo sapiens), Q969H0; AlphaScreen FBW7–phospho-cyclin E peptide binding, activator screen; normalized activity (activation), % at 26.1 µM; 0.13% of 650,000 active; in the data active means normalized activity above about 1.9%;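 further: purified mutant Fbw7 with reduced substrate affinity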
TEAD-YAP inh: TEAD-YAP interaction inhibition, primary screen, TEAD-YAP interaction inhibitor project, luminescence, HEK-TIYL cells. inhibition, % at 9.12 µM. 1.4% of 640,000 active. TEAD-Gal4/YAP UAS-luciferase luminescence; in the data active means inhibition above about 32%;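 further: 0% = median of test compound wells and 100% = reference inhibitor wells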
MITF inh: MITF inhibitors, primary screen, biochemical, AlphaScreen, human | AlphaScreen MITF homodimerization, bead proximity signal | 0.91% of 650,000 active | inhibition, % at 2.6 µM | AID 1259374, 2018 | Microphthalmia-associated transcription factor (Homo sapiens), O75030; in the data active means inhibition above about 50%;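 further: 0% = vehicle wells with protein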
Target sequence (O75030 whole entry, looked up): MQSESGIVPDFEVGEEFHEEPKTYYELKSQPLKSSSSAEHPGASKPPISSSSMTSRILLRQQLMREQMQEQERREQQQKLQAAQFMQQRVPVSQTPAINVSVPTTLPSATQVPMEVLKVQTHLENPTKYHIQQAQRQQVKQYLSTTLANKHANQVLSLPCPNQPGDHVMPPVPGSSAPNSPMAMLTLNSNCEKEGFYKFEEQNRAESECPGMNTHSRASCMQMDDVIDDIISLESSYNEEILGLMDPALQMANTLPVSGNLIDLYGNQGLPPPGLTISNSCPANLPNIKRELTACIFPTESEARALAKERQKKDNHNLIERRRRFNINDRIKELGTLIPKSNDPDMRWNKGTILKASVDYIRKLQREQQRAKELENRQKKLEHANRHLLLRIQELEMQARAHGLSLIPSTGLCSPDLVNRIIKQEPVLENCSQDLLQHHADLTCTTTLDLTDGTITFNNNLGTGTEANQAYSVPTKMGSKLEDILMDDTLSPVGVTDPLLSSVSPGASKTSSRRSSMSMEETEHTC
GPR151 activ: activators of human GPR151, primary screen, cell-based, PathHunter beta-arrestin, luminescence. G-protein coupled receptor 151 (Homo sapiens), Q8TDV0. PathHunter beta-arrestin GPR151 cells. activation, % at 11.2 µM. 1% of 650,000 active. AID 1508602, 2020; in the data active means activation above about 4.9%;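 further: 0% = median of compound wells and 100% = cells with positive control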
An asterisk follows results filed as active. Shown are actives, neighbours in structure and some others; about 3.5% of the full set was active somewhere.

SMILES	FBW7 activator	TEAD-YAP inh	MITF inh	GPR151 activ
N#C/C(=C\c1ccc(N2CCOCC2)cc1)c1nc2ccccc2s1	0	39*	15	-1
CCN1CCN(CCCNC(=O)CCCNC(=O)Cn2cnc3sc4c(c3c2=O)CCCC4)CC1	0	6	17	-1
CC1CN(CC(O)COCCOc2ccc(Cl)cc2)CC(C)O1 (stereo not given)	0	-2	-9	1
O=Cc1ccc(OC(=O)c2ccccc2[N+](=O)[O-])c(Cl)c1	0	2	-6	2
CC(C)(C)c1ccc(-c2nc(-c3nonc3N)no2)cc1	0	51*	-2	0
O=S(=O)(c1cc(Br)ccc1Br)N1CCN(Cc2ccccc2)CC1	0	4	8	-2
COc1ccc(N2C(=O)c3ccc(C(=O)Oc4ccc([N+](=O)[O-])cc4)cc3C2=O)cc1	-1	-9	-14	-1
CCCNc1ccnc2c(-c3cccc(C(C)=O)c3)cnn12	0	-39	-19	-1
COc1ccc(OC)c(NS(=O)(=O)c2ccc3[nH]c4c(c3c2)CCCC4)c1	0	35*	-2	2
CCOc1ccccc1OCCCNC(C)(C)C	0	-4	30	2
COc1ccc(OC)c(Nc2cc(C)nc3ccc(OC)cc23)c1	0	68*	1	0
N#CC1=C(N)Oc2c(sc3ccccc23)C1c1ccccc1OC(=O)c1ccccc1Cl (stereo not given)	0	-3	5	1
Fc1ccccc1CN1CCCCCC1	0	1	16	0
Cc1c(C(=O)Nc2ccc(Oc3ccccc3)cc2)sc2ncn(CC(=O)N3CC(C)CC(C)C3)c(=O)c12 (stereo not given)	0	5	4	3
COc1ccc(OC)c(NC(=O)CNC(=O)c2nn(-c3ccc(OC)c(Cl)c3)c(=O)c3ccccc23)c1	0	36*	2	1
N#CC1=C2SCC(O)(c3ccc(F)cc3)N2C(=O)CC1c1cccc(F)c1 (stereo not given)	0	54*	7	0
O=C1CCCN1CCCNc1nc(Nc2cccnc2)nc2c1ncn2-c1ccsc1	0	47*	-5	0
CCCCCCc1cc2cc(-c3csc(N)n3)c(=O)oc2cc1O	1	-9	-11	0
O=C(COc1ccc(Cl)cc1)Nc1cccc(NC(=O)c2ccco2)c1	0	47*	8	-1
COc1ccc(/C=N\n2nnc3ccccc32)cc1	0	85*	3	-7
CCc1ccccc1NC(=O)C(=O)NCCOC	0	8	-25	0
Cc1cccc(-n2ncc3c(N4CCC(C)CC4)ncnc32)c1	0	24	-7	2
O=C(O)c1cc(=O)c(O)c2c(O)c(O)c(O)cc2c1	0	-1	89*	0
CCOc1cc(N)ccc1C1CCCCC1	0	9	17	0
c1ccc2c(Nc3nc(Nc4ccc(N5CCOCC5)cc4)c4[nH]cnc4n3)nccc2c1	0	38*	14	-1
SMILES	FBW7 activator	TEAD-YAP inh	MITF inh	GPR151 activ
COc1ccc(/C=C2\SC(=Nc3ccc(O)cc3)NC2=O)cc1	0	8	-16	1
O=C(Nc1ccc(F)cc1)c1cc([N+](=O)[O-])ccc1Cl	1	33*	21	-2
Cc1cc(C)cc(OCC(=O)Nc2ccc(NC(=O)c3cccs3)cc2)c1	2.2*	-8	-11	0
CN(C)c1ccc(/C=N/Nc2cccc3cccnc23)cc1	0	37*	5	-5
FC(F)(F)c1ccc(-n2nnc3ccccc32)nc1	0	-46	5	-4
O=[N+]([O-])c1ccc(Sc2nnnn2-c2ccccc2)c(Cl)c1	0	34*	21	0
CCOc1ccc(Nc2ccc3ccccc3n2)cc1	0	41*	-12	-4
Oc1ccc(/C=N/Nc2nn[nH]n2)cc1O	-1	-5	52*	2
COc1ccc(O)c(CN2CCOCC2)c1	0	6	-15	0
CCN1CCN(C2CCN(Cc3ccccc3[N+](=O)[O-])CC2)CC1	0	-15	9	1
N#Cc1c(NC(=O)c2cccnc2Cl)oc(-c2ccco2)c1-c1ccco1	0	0	22	0

Compound activity as filed in PubChem.
